Screens from PubChem BioAssay.
PTEN del growth: PTEN-deleted cell growth suppression | HCT116 PTEN-null viability, CellTiter-Glo, 60 h; active compounds read low | AID 827 | 1.2% of 140,000 active | viability, % at 10 µM;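 active means viability at or below a set limit, 4 SD under the median of all tested compounds, cut at about 3.7% in these data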;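 further: PTEN knockout HCT116 line with beta catenin targeted HCT116 as companion control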
Lmaj promast: inhibitors of Leishmania major promastigote growth; Leishmania major promastigotes, resazurin fluorescence viability; inhibition, % at 10 µM; 9% of 200,000 active; AID 1063; in the data active means inhibition above about 50%;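 further: promastigotes grown with compound for 44 hours at 28 °C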
bCat KO growth: beta-catenin-lacking colon tumor cell growth suppression. HCT116 beta-catenin knockout viability, CellTiter-Glo, 60 h; active compounds read low. 1.5% of 140,000 active. viability, % at 10 µM;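 active means viability at or under a set limit, the compound median less 4 SD, cut at about 6% in these data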;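 further: 0% = Hyamine 1622 control at 20 µM and 100% = untreated cell control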
INS promoter inh: TRM-6 insulin promoter activity inhibition. TRM-6 cells (human fetal islet line), insulin promoter-eGFP reporter, imaging; reporter expression induced with tamoxifen. inhibition, % at 2 µM. 0.9% of 130,000 active;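 active means inhibition above the mean plus 3 SD, with well images judged a real hit on visual review, cut at about 60% in these data, passing the limit was not always enough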
p97 inhibitor: inhibitors of human p97 ATPase; recombinant p97 ATPase, Kinase-Glo ATP luminescence, 3 h; 0.42% of 220,000 active; AID 1481; P55072; inhibition, % at 8 µM; in the data active means inhibition above about 15%;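 further: 0% = DMSO vehicle and 100% = wells lacking enzyme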
ROMK mod: modulators of human ROMK potassium channel; 2% of 130,000 active; Tet-inducible ROMK, thallium flux fluorescence; actives lie on both sides; B-score at 10 µM; P48048;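 active means signal ratio slope over the read window, or its plate-corrected B-score, at least 3 SD from the plate mean, either direction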;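 further: B-score of the F/F0 ratio slope over 7 to 12 s after thallium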
Target sequence (P48048 whole entry, looked up): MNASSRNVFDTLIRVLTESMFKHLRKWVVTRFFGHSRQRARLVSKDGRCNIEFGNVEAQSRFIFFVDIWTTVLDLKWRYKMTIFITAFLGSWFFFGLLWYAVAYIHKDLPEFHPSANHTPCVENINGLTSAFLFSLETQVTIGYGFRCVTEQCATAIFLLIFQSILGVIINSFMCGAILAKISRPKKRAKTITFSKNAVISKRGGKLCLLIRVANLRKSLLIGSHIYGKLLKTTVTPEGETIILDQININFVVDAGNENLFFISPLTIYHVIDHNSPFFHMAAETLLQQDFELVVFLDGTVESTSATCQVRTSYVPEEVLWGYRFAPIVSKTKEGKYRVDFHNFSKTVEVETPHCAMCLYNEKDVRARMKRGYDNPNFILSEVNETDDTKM
The depositor's hits bear a star; · = not tested or not shown. This is a sample that favours compounds with a hit; in the whole collection about 10% have one here.

SMILES	PTEN del growth	Lmaj promast	bCat KO growth	INS promoter inh	p97 inhibitor	ROMK mod
O=C(/C=C/c1ccccc1[N+](=O)[O-])N1CCCCC1	·	6	·	3	-2	-0.69
CC(C)(C)NCc1cc(Cl)ccc1OCc1ccccc1F	·	23	·	-33	3	0.0012
COc1ccc(-c2ccc(CO)o2)cc1N	·	-7	·	·	6	0.64
CCOc1cc(CNCC(C)C)cc(Cl)c1OCc1ccccc1	·	89*	·	-14	-5	-1
O=C(/C=C/c1ccccc1)N1CCC(N2CCC(C(=O)N3CCOCC3)CC2)CC1	·	51*	·	·	-2	0.6
CN(C)S(=O)(=O)c1ccc(Cl)c(NC(=O)COC(=O)/C=C/c2ccco2)c1	·	-11	·	·	3	-0.0066
CC(C)CC(=O)NC(c1cccs1)c1ccc2cccnc2c1O (stereo unspecified)	·	100*	·	48	-3	-0.017
CC(=O)Nc1sc2c(c1C(N)=O)CCC2	88	-8	84	-381	1	2.5*
Cc1ncc(CO)c(/C=N/NC(=O)c2ccc(O)cc2)c1O	91	0	86	11	-2	·
CCOP(=O)(OCC)C(Nc1cccc(C(F)(F)F)c1)c1ccc(Br)cc1 (stereo unspecified)	27	99*	45	-34	0	·
c1cnc2ccc(C(c3nnnn3C3CCCCC3)N3CCCCC3)cc2c1 (stereo unspecified)	86	28	84	-125	-3	-1.4
Cc1c(Cl)c(=O)n2c(=O)c(Cl)c(C)n12	·	2	·	·	7	-3
Cc1ccc(N2C(=O)/C(=C/c3cccnc3)SC2=S)cc1	86	26	84	-5	4	0.57
COCCn1c(-c2ccc(OC)cc2)nc2oc3cc(OC)ccc3c(=O)c2c1=O	99	55*	101	61	1	·
COc1ccc(C(=O)C[n+]2cc(-c3ccc(OC)cc3)n3c2CCCC3)cc1	·	99*	·	-40	3	-0.42
COCCN1C(=O)c2ccccc2C(C(=O)Nc2ccc3c(c2)OCCO3)C1c1ccc(F)cc1 (stereo unspecified)	75	4	82	-26	-4	·
O=c1oc2ccccc2c(O)c1/C=C1\C=Nc2ccccc21	62	100*	75	28	9	·
COc1ccc(S(=O)(=O)N2c3ccccc3OCC2c2ccccc2)cc1 (stereo unspecified)	17	26	14	·	-3	·
CC(=NCc1ccco1)c1c(C)[nH]n(-c2nc3ccccc3s2)c1=O	97	-3	91	6	-4	·
Cc1c(C(=O)NC(C)C)c(-c2ccccc2)nn1-c1ccccc1	105	-1	108	-43	-3	1.5
O=C(Cc1ccc(F)cc1)N1CCC(N2CCC(C(=O)N3CCOCC3)CC2)CC1	·	15	·	27	7	-0.19
CNc1ccc(Oc2nc([N+](=O)[O-])nn2C)cc1	·	1	·	·	5	-0.17
COc1ccc(C2=NCC(CSc3nccc(=O)[nH]3)S2)cc1 (stereo unspecified)	95	-8	97	86*	1	0.71
O=C(CN1CCN(Cc2ccc3c(c2)OCO3)CC1)N1CCc2[nH]c3ccc(F)cc3c2C1	60	99*	65	31	0	·
OC[C@@H](O)[C@H](O)C(/C=N/Nc1ccccc1)=N\Nc1ccccc1	·	·	·	·	0	·
SMILES	PTEN del growth	Lmaj promast	bCat KO growth	INS promoter inh	p97 inhibitor	ROMK mod
COc1cccc(N=C2CC(C)(C)CC(=O)/C2=C(/O)c2ccccc2)c1	·	9	·	·	1	0.49
COc1ccc2[nH]c3c(NCCC4=CCCCC4)ncnc3c2c1	·	100*	·	65*	2	-0.9
CCN(CC(=O)Nc1ccc(N2CCOCC2)cc1)CC(=O)NC(C)(C)C	·	-4	·	·	-1	-0.37
CC1CC(NS(=O)(=O)c2cccs2)CC(C)(C)C1 (stereo unspecified)	93	-1	94	-121	-2	·
O=C(O)CCCN=CC1=C(O)CNC1=O	·	-3	·	-22	6	0.61
CCC(C)(C)NC(=O)C(c1ccccc1)N(Cc1cccs1)C(=O)Cn1nnc2ccccc21 (stereo unspecified)	·	68*	·	5	7	-0.89
O=C(c1ccc(CN2CCOCC2)cc1)N1CCC(Cc2ccccc2)CC1	97	87*	101	·	-8	-0.63
COc1ccc(NC(=O)COc2ccc(C(=O)OCC(=O)N(C(C)C)C(C)C)cc2OC)cc1	·	1	·	64	-8	0.97
C=CCc1ccccc1OCCCCN1CCCC1	120	77*	96	·	4	·
CN(C)CCCNC(=O)c1cc2sc3ccccc3c2s1	·	92*	·	-26	-5	-1
CC(C)CC(=O)Nc1cccc(NC(=O)c2ccccc2Cl)c1	95	59*	89	-4	6	1.2
CCN(CC)S(=O)(=O)c1ccc(N2CCOCC2)c(NC(=S)NC(=O)c2ccco2)c1	·	·	·	·	3	·
O=C(Nc1nonc1NC(=O)c1cccs1)c1cccs1	·	35	·	58	5	-1.1
CN(C)/C=C1\C(=O)N(c2ccc(Cl)cc2)CS1(=O)=O	97	-1	87	·	-1	·
O=C(O)C1CCCCC1C(=O)N1CC=C(c2ccccc2)CC1 (stereo unspecified)	84	61*	90	17	3	·
Cc1ccccc1C(=O)NC1CCN(Cc2nnnn2Cc2ccccc2)CC1	110	8	100	-17	-4	·
COc1cccc(C(=O)/C=C/Nc2ccc(S(=O)(=O)Nc3cccc(C(C)=O)c3)cc2)c1	19	82*	18	2	-3	·
CCCN1CCN(C(=S)Nc2ccc(SC(F)F)cc2)CC1	·	90*	·	50	2	-0.88
O=C(Nc1nc2ccccc2n1CCN1CCOCC1)c1cn(-c2ccccc2)nc1-c1ccccc1	10	96*	17	·	5	·
COc1ccc(/C=N/N2CCN(C)CC2)cc1O	92	-3	100	12	-1	·
O=C(Nc1ccc(Cl)cc1)Nc1ccc(N2CCCC2)c(S(=O)(=O)Nc2ccccc2Cl)c1	1.8*	100*	1.9*	39	11	0.91
COc1cc(CNCc2ccccc2)cc(Cl)c1OC	·	66*	·	·	-1	-0.81
Cn1c(SCC(=O)Nc2ccccc2[N+](=O)[O-])nnc1C(F)(F)F	·	-7	·	8	0	0.43
O=C(CCNc1cccc(F)c1)c1cccc([N+](=O)[O-])c1	·	80*	·	0	0	0.24
O=C(NCC1COc2ccccc2O1)c1ccccc1 (stereo unspecified)	82	-2	88	-257	8	·
CCN1CCN(C(=S)c2ccc(SC)cc2)CC1	98	91*	104	-6	0	0.016
